Values without a mark were called inactive. Rule as the data show it: active = inhibition above about 30%; inactive = the rest.
Test: growth suppression of yeast trafficking mutant, preliminary HTS, modulators of trafficking downstream of Golgi apparatus project, 1536-format plate, OD 615 nm (AID 637)
Details: yeast transport mutant growth, absorbance 615 nm, 18 h; active compounds read high

| SMILES | inhibition [%] |
| --- | --- |
| Cc1cc2c(c(=O)o1)C(Cc1ccccc1)C(C#N)=C(N)O2 (stereo not given) | 1.8 |
| O=C(C1CC1)N1CCC(c2nc(-c3ccc(S(=O)(=O)NCC4CCCO4)cc3)no2)CC1 (stereo not given) | -0.82 |
| N#Cc1c(NC(=O)CSc2nc(N)cc(=O)[nH]2)sc2c1CCCCCC2 | -10 |
| O=C(NCCCNC1CCCCC1)c1ccc(/C=N/O)nc1 | -5.71 |
| CCOC(=O)CNC(=O)CSc1ncnc2c1cnn2Cc1ccccc1 | -6.56 |
| CCn1nc(CC(=O)Nc2nnc(CC(=O)N3CCCCC3)s2)c2ccccc2c1=O | -4.83 |
| C/C(N)=C(/C#N)C(=O)COC(=O)c1cc(C)n(-c2ccc(F)cc2)c1C | -1.45 |
| COc1cc(CNc2ccc(N3CCOCC3)c(C(=O)O)c2)ccc1OCC(N)=O | -2.13 |
| Cc1oc(C(=O)O)cc1CSCc1cc(C(=O)O)c(C)o1 | -1.48 |
| c1ccc(CN2C3=NCCCN3c3ccccc32)cc1 | -3.65 |
| COc1ccc(OC)c(NC(=O)CSc2nc3ccccc3c(=O)n2CCNC(C)=O)c1 | 0.32 |
| Cc1cccc(CS(=O)(=O)Cc2ccc(C(=O)NCC3CCCO3)o2)c1 (stereo not given) | -4.19 |
| COc1ccccc1N1CCN(C(=O)c2oc3cc(C)c(C)cc3c2C)CC1 | -2.62 |
| COc1cccc(NC(=O)COC(=O)c2ccco2)c1 | -1.27 |
| COCCNC(=O)c1c(N)n(CCC2=CCCCC2)c2nc3ccccc3nc12 | -2.38 |
| Cc1ccccc1C(=O)Nc1c(C(=O)N2CCCC2)cnn1-c1ccccc1 | -0.63 |
| O=C(Cn1cnc2c(nnn2Cc2ccc(Cl)cc2)c1=O)NCC1CCCO1 (stereo not given) | -1.27 |
| Cc1nc2ncnn2c(N2CCC(C(=O)NC3CCCC3)CC2)c1Cc1ccccc1 | -4.76 |
| COCCn1nnnc1C(C(C)C)N1CCN(C(=O)c2ccco2)CC1 (stereo not given) | 15.6 |
| CCOc1cc(-c2nc3ccccn3c2NCC2CCCO2)ccc1O (stereo not given) | 24 |

| SMILES | inhibition [%] |
| --- | --- |
| O=C(Nc1ccccc1N1CCN(C(=O)c2ccc(Cl)cc2)CC1)c1cc2ccccc2o1 | 0.81 |
| O=C(CCC(=O)N(c1cccc(F)c1)C(C(=O)NC1CCCC1)c1ccncc1)Nc1cccnc1 (stereo not given) | 2.74 |
| COc1ccc(S(=O)(=O)N2CCSC2c2ccccc2)cc1 (stereo not given) | -2.95 |
| CCCOC(=O)C1[C@H]2C(=O)N(CCCOC)C[C@]23C=C[C@H]1O3 (stereo not given in full) | -3.17 |
| COc1cc2c(cc1OC)C(C)N(C(=O)c1cc3n(n1)C(C(F)(F)F)CC(c1ccco1)N3)CC2 (stereo not given) | 4.26 |
| Cc1ccc(NC(=O)N2CCC(c3nc4c(nnn4Cc4cccc(Cl)c4)c(=O)[nH]3)CC2)cc1 | -1.45 |
| Cc1nc(NCCNC(=O)c2ccco2)c2c(C)c(C)sc2n1 | 0.91 |
| Cc1c(NC(=O)CSc2nnc3sc4ccccc4n23)c(=O)n(-c2ccccc2)n1C | -2.79 |
| COc1ccc(-c2nnc3sc(-c4c(OC)cccc4OC)nn23)cc1 | -7.58 |
| COC(=O)c1ccccc1NC(=O)CSc1nnc(-c2ccncc2)o1 | 0.95 |
| COc1ccc(Cl)cc1NC(=O)c1oc(C)nc1C | 6.5 |
| CCOC(=O)CC(=O)Nc1c(C)cc(C)cc1C | -2.95 |
| O=S(=O)(c1ccccc1)c1nc(-c2ccco2)oc1NCCCN1CCOCC1 | -3.23 |
| O=C(COC(=O)c1ccc(S(=O)(=O)Nc2ccccc2)cc1)NCCN1C(=O)CSC1=O | -3.93 |
| Cc1cc(C)c(-c2cc(C(=O)Nc3c(C)n(C)n(-c4ccccc4)c3=O)[nH]n2)c(O)c1 | -5.09 |
| COc1ccc(-c2nnc(SCC(=O)N3CCCCC3)o2)cc1OC | -5.9 |
| Cc1cc(Br)ccc1NC(=O)CCN1C(=O)c2ccncc2C1=O | -9.18 |
| CC1=C(C(=O)N2CCCCC2)C2(CCC(C)CC2)OC1=O (stereo not given) | -3.61 |
| CCCN(CCC)S(=O)(=O)c1ccc(C(=O)Nc2nnc(-c3cccc(OC)c3)o2)cc1 | -1.64 |
| CC(C)(C)c1cc(CCC(=O)N2CCNCC2)c(C(C)(C)C)cc1O | -2.46 |

Reference: PubChem BioAssay
